In PubChem BioAssay AID1159580 (chemical genetic matrix, 2015):
Values joined by “and” are separate entries in the source; they are usually repeats but may differ in a detail not shown here. Identical values can stand only once. The campaign covered roughly 5,500 compounds. About 2,000 (36%) were called active. Not shown: some 18% with an inconclusive outcome. Cut-off read from the data, not from the text of the source: active = normalized growth mostly below about 0.91 (no sharp cut-off); inconclusive = no clear call, values can overlap the other calls; inactive = mostly above about 0.92. This is one part of the list.

Experiment: chemical genetic growth profiling, strain panel (AID 1159580);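 note: tested at 20 µM; growth read once vehicle control cultures reached saturation at 30 °C; 1 = growth at the plate median or of vehicle wells; lower values mean less growth of the strain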
Conditions: S. cerevisiae deletion strains, growth OD
[1] = locus YHR030C, strain SLT2, stronger effect = lower value
[2] = locus YHR079C, strain IRE1, stronger effect = lower value
[3] = locus YJL095W, strain BCK1, stronger effect = lower value
[4] = locus YJR066W, strain TOR1, stronger effect = lower value
[5] = locus YLR113W, strain HOG1, stronger effect = lower value
[6] = locus YNL183C, strain NPR1, stronger effect = lower value
[7] = locus YOR231W, strain MKK1, stronger effect = lower value
[8] = locus YPL256C, strain CLN2, stronger effect = lower value

Measured: normalized growth

COc1c(O)cc2oc3cc(O)c(CC=C(C)C)c(O)c3c(=O)c2c1CC=C(C)C
active: locus YAL013W, strain DEP1, stronger effect = lower value 0.346 | locus YBR021W, strain FUR4, stronger effect = lower value 0.578 | locus YBR229C, strain ROT2, stronger effect = lower value 0.913 | locus YBR231C, strain swc5, stronger effect = lower value 0.851 | locus YCL029C, strain bik1, stronger effect = lower value 0.773 | locus YDL035C, strain GPR1, stronger effect = lower value 0.611 | locus YDL074C, strain BRE1, stronger effect = lower value 0.242 | locus YDL101C, strain DUN1, stronger effect = lower value 0.633 | locus YDL192W, strain arf1, stronger effect = lower value 0.579 | locus YDR069C, strain doa4, stronger effect = lower value 0.89 | locus YDR101C, strain arx1, stronger effect = lower value 0.799 | locus YDR137W, strain rgp1, stronger effect = lower value 0.501 | locus YDR159W, strain sac3, stronger effect = lower value 0.749 | locus YDR162C, strain NBP2, stronger effect = lower value 0.543 | locus YDR195W, strain ref2 0.57 | locus YDR318W, strain mcm21, stronger effect = lower value 0.79 | locus YDR388W, stronger effect = lower value 0.833 | locus YDR392W, strain spt3, stronger effect = lower value 0.673 | locus YDR502C, strain sam2, stronger effect = lower value 0.771 | locus YEL061C, strain CIN8, stronger effect = lower value 0.68 | locus YER015W, strain faa2, stronger effect = lower value 0.901 | locus YER155C, strain BEM2 (second series), stronger effect = lower value 0.704 | locus YER155C, strain BEM2, stronger effect = lower value 0.388 | locus YER167W, strain BCK2, stronger effect = lower value 0.792 | locus YGL078C, strain dbp3, stronger effect = lower value 0.878 | locus YGL086W, strain mad1, stronger effect = lower value 0.681 | locus YGL248W, strain PDE1, stronger effect = lower value 0.67 | locus YGR135W, strain pre9, stronger effect = lower value 0.77 | [1] 0.538 and 0.687 | locus YHR079C, strain IRE1 (second series), stronger effect = lower value 0.918 | [2] 0.56 | locus YHR094C, strain hxt1, stronger effect = lower value 0.901 | locus YHR129C, strain ARP1, stronger effect = lower value 0.545 | locus YHR200W, strain rpn10, stronger effect = lower value 0.78 | locus YIL066C, strain RNR3, stronger effect = lower value 0.553 | locus YIL125W, strain kgd1, stronger effect = lower value 0.744 | locus YIR030C, strain dcg1, stronger effect = lower value 0.867 | [3] 0.307 and 0.797 | locus YJL129C, strain trk1, stronger effect = lower value 0.774 | locus YJL134W, strain LCB3, stronger effect = lower value 0.833 | locus YJL164C, strain tpk1, stronger effect = lower value 0.894 | locus YJL166W, strain qcr8, stronger effect = lower value 0.819 | locus YJL187C, strain SWE1 (second series), stronger effect = lower value 0.518 | locus YJR043C, strain POL32, stronger effect = lower value 0.538 | locus YKL085W, strain MDH1 (second series), stronger effect = lower value 0.724 | locus YKL085W, strain MDH1, stronger effect = lower value 0.724 | locus YKL190W, strain CNB1, stronger effect = lower value 0.548 | locus YKR001C, strain vps1, stronger effect = lower value 0.365 | locus YLR027C, strain aat2, stronger effect = lower value 0.916 | locus YLR039C, strain RIC1, stronger effect = lower value 0.263 | locus YLR058C, strain SHM2, stronger effect = lower value 0.642 | [5] 0.426 | locus YLR262C, strain YPT6 (second series), stronger effect = lower value 0.667 | locus YLR262C, strain YPT6, stronger effect = lower value 0.399 | locus YLR268W, strain sec22, stronger effect = lower value 0.704 | locus YLR320W, strain mms22, stronger effect = lower value 0.843 | locus YLR330W, strain CHS5, stronger effect = lower value 0.534 | locus YLR342W, strain FKS1 (second series), stronger effect = lower value 0.591 | locus YLR371W, strain rom2, stronger effect = lower value 0.358 | locus YLR418C, strain cdc73, stronger effect = lower value 0.259 | locus YML016C, strain PPZ1, stronger effect = lower value 0.674 | locus YML032C, strain rad52, stronger effect = lower value 0.838 | locus YMR058W, strain fet3, stronger effect = lower value 0.9 | locus YMR078C, strain ctf18, stronger effect = lower value 0.903 | locus YMR205C, strain PFK2, stronger effect = lower value 0.822 | locus YMR223W, strain ubp8, stronger effect = lower value 0.786 | locus YMR263W, strain SAP30, stronger effect = lower value 0.726 | locus YMR307W, strain GAS1, stronger effect = lower value 0.474 | locus YNL067W, strain RPL9B, stronger effect = lower value 0.719 | locus YNL071W, strain lat1, stronger effect = lower value 0.562 | locus YNL153C, strain GIM3, stronger effect = lower value 0.625 | locus YNL233W, strain BNI4, stronger effect = lower value 0.51 | locus YNL250W, strain rad50, stronger effect = lower value 0.862 | locus YNL271C, strain bni1, stronger effect = lower value 0.883 | locus YNL298W, strain CLA4, stronger effect = lower value 0.831 | locus YNL307C, strain MCK1, stronger effect = lower value 0.385 | locus YNR052C, strain pop2, stronger effect = lower value 0.781 | locus YOL006C, strain TOP1, stronger effect = lower value 0.279 | locus YOL147C, strain pex11, stronger effect = lower value 0.694 | locus YOR061W, strain CKA2, stronger effect = lower value 0.707 | locus YOR069W, strain VPS5, stronger effect = lower value 0.735 | locus YOR136W, strain idh2, stronger effect = lower value 0.899 | locus YOR144C, strain elg1, stronger effect = lower value 0.755 | locus YOR184W, strain ser1, stronger effect = lower value 0.331 | [7] 0.531 | locus YPL051W, strain arl3, stronger effect = lower value 0.782 | locus YPL055C, strain LGE1, stronger effect = lower value 0.274 | [8] 0.741 | locus YPR163C, strain tif3, stronger effect = lower value 0.544 | locus YPR167C, strain met16, stronger effect = lower value 0.786 | strain wtn01, stronger effect = lower value 0.697
inactive: locus YAL021C, strain ccr4, stronger effect = lower value 1 | locus YAL026C, strain drs2, stronger effect = lower value 0.982 | locus YAL030W, strain snc1, stronger effect = lower value 0.984 | locus YBR009C, strain hhf1, stronger effect = lower value 0.983 | locus YBR023C, strain chs3, stronger effect = lower value 0.923 | locus YBR171W, strain sec66, stronger effect = lower value 1.02 | locus YBR279W, strain paf1, stronger effect = lower value 0.968 | locus YCL011C, strain gbp2, stronger effect = lower value 0.912 | locus YCL016C, strain dcc1, stronger effect = lower value 0.957 | locus YCL061C, strain MRC1, stronger effect = lower value 0.991 | locus YCL069W, strain vba3, stronger effect = lower value 1.01 | locus YCR088W, strain abp1, stronger effect = lower value 1 | locus YDL005C, strain med2, stronger effect = lower value 1.05 | locus YDL040C, strain nat1, stronger effect = lower value 1 | locus YDL185W, strain tfp1, stronger effect = lower value 0.916 | locus YDR001C, strain nth1, stronger effect = lower value 1.01 | locus YDR297W, strain sur2, stronger effect = lower value 0.923 | locus YDR334W, strain swr1, stronger effect = lower value 0.999 | locus YDR335W, strain msn5, stronger effect = lower value 0.957 | locus YEL003W, strain gim4, stronger effect = lower value 0.937 | locus YEL037C, strain rad23, stronger effect = lower value 1 | locus YEL061C, strain CIN8 (second series), stronger effect = lower value 1.01 | locus YER016W, strain bim1, stronger effect = lower value 0.969 | locus YER110C, stronger effect = lower value 0.952 | locus YER111C, strain swi4, stronger effect = lower value 1.02 | locus YFR010W, strain ubp6, stronger effect = lower value 0.978 | locus YGL167C, strain pmr1, stronger effect = lower value 1.01 | locus YGL173C, strain kem1, stronger effect = lower value 0.979 | locus YGL227W, strain vid30, stronger effect = lower value 1 | locus YGL240W, strain doc1, stronger effect = lower value 0.887 | locus YGL253W, strain hxk2, stronger effect = lower value 0.99 | locus YGR252W, strain gcn5, stronger effect = lower value 0.833 | locus YHR013C, strain ard1, stronger effect = lower value 0.985 | locus YHR027C, strain rpn1, stronger effect = lower value 0.969 | locus YHR142W, strain chs7, stronger effect = lower value 0.89 | locus YIL073C, strain SPO22, stronger effect = lower value 0.695 | locus YJL092W, strain hpr5, stronger effect = lower value 1 | locus YJL115W, strain asf1, stronger effect = lower value 1.03 | locus YJL154C, strain vps35, stronger effect = lower value 1.04 | locus YJL168C, strain set2, stronger effect = lower value 0.948 | locus YJL187C, strain SWE1, stronger effect = lower value 0.936 | [4] 0.891 | locus YKL009W, strain mrt4, stronger effect = lower value 0.885 | locus YKL068W, stronger effect = lower value 0.947 | locus YKL160W, strain elf1, stronger effect = lower value 0.904 | locus YKR026C, strain gcn3, stronger effect = lower value 1 | locus YKR091W, strain srl3, stronger effect = lower value 1.01 | locus YLL001W, strain dnm1, stronger effect = lower value 0.963 | locus YLL026W, stronger effect = lower value 1 | locus YLL041C, strain sdh2, stronger effect = lower value 0.986 | locus YLR102C, strain apc9, stronger effect = lower value 0.93 | locus YLR258W, strain gsy2, stronger effect = lower value 0.939 | locus YLR342W, strain FKS1, stronger effect = lower value 0.944 | locus YLR357W, strain rsc2, stronger effect = lower value 0.957 | locus YLR370C, strain arc18, stronger effect = lower value 0.982 | locus YLR384C, strain iki3, stronger effect = lower value 0.983 | locus YML124C, strain tub3, stronger effect = lower value 0.938 | locus YMR125W, strain sto1, stronger effect = lower value 1.01 | locus YMR129W, stronger effect = lower value 0.974 | locus YMR231W, strain pep5, stronger effect = lower value 1 | [6] 0.887 | locus YNL209W, strain ssb2, stronger effect = lower value 0.968 | locus YNL248C, strain rpa49, stronger effect = lower value 0.994 | locus YNL322C, strain KRE1 (second series), stronger effect = lower value 0.995 | locus YNR049C, strain mso1, stronger effect = lower value 0.967 | locus YOL012C, strain htz1 0.271 | locus YOR001W, strain rrp6, stronger effect = lower value 0.916 | locus YOR070C, strain gyp1, stronger effect = lower value 0.95 | locus YOR080W, strain dia2, stronger effect = lower value 0.984 | locus YOR083W, strain WHI5, stronger effect = lower value 0.941 | locus YOR106W, strain vam3, stronger effect = lower value 0.916 | locus YOR265W, strain rbl2, stronger effect = lower value 0.964 | locus YOR270C, strain vph1, stronger effect = lower value 0.881 | locus YOR290C, strain snf2, stronger effect = lower value 0.912 | locus YOR316C, strain cot1, stronger effect = lower value 0.927 | locus YPL078C, strain atp4, stronger effect = lower value 0.991 | locus YPL106C, strain sse1, stronger effect = lower value 0.856 | locus YPL240C, strain hsp82, stronger effect = lower value 0.951 | locus YPR119W, strain clb2, stronger effect = lower value 0.931 | locus YPR141C, strain kar3, stronger effect = lower value 0.96

COc1cc2oc3cc(OC)c(OC)c(CC=C(C)C)c3c(=O)c2c(O)c1CC=C(C)C
inactive: [1] 0.981 | [2] 0.988 | [3] 0.971 | [4] 0.934 | [5] 0.958 | [6] 0.919 | [7] 0.981 | [8] 0.992
